Our source for the AC50 and outcome values is PubChem BioAssay (EPA / NIEHS).

The nature of experiment [1]: NVS_IC_rCaDHPRCh_L: NovaScreen (NVS) Ion Channel Assay for rat Calcium Channel, Type L, Dihydropyridine Site (CaDHPRCh_L) (AID 2283320). The method, then:
(§1) NVS_IC_rCaDHPRCh_L is a biochemical, single-readout assay that uses extracted gene-proteins from Rat cortical membranes in a tissue-based cell-free assay. Measurements were taken 1 hour after chemical dosing in a 48-well plate.NVS_IC_rCaDHPRCh_L is one of one assay component(s) measured or calculated from the NVS_IC_rCaDHPRCh_L assay. It is designed to make measurements of radioligand binding, a form of binding reporter, as detected with scintillation counting signals by Filter-based radiodetection technology.Data from the assay component NVS_IC_rCaDHPRCh_L was analyzed into 1 assay endpoint. This assay endpoint, NVS_IC_rCaDHPRCh_L, was analyzed in the positive analysis fitting direction relative to DMSO as the negative control and baseline of activity. Using a type of binding reporter, loss-of-signal activity can be used to understand changes in the binding as they relate to the gene Cacna1a. Furthermore, this assay endpoint can be referred to as a primary readout, because the performed assay has only produced 1 assay endpoint. To generalize the intended target to other relatable targets, this assay endpoint is annotated to the ion channel intended target family, where the subfamily is calcium channel.
(§2) Binding assays used specific radioligands (tritiated, iodinated) with non-radioactive competitive displacement ligands in agonist or antagonist protocols (as indicated) and various reference compounds and inhibitors to titrate specific binding to receptors and transporters. Most enzyme assays (CYPs, kinases, phosphatases, proteases, HDACs) used recombinant protein and specific substrates (fluorescence mostly, some colorimetric and radioactive) and inhibitors, followed by a biochemical separation of substrate and product. All assays for the biochemical HTS were initially run in duplicate at a single concentration (10 uM for CYP450 assays and 25 uM for all others). Assay-chemical combinations meeting a pre-defined threshold (e.g., 30% inhibition and other criteria defined below) were then run in singleton concentration-response format with maximum concentration of 20 uM for CYPs and 50 uM for all others. Each assay was run with positive and negative controls, and concurrent controls on every plate. The follow-up (secondary) screen tested active chemical-pairs in concentration series, as well as a few additional assays not tested in the primary screen, some selected negative inactives, and several cases re-run in the concentration series for confirmatory purposes.

Experiment [2] addresses Sodium channel protein type 1 subunit alpha (Rattus norvegicus) (UniProt P04774). Kind of experiment: NVS_IC_rNaCh_site2: NovaScreen (NVS) Ion Channel Assay for rat Sodium Channel, Site 2 (NaCh) (AID 2283322).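 Note: hit means loss of radioligand binding signal relative to DMSO so AC50 marks displacement.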 The procedure: as §1, with “NVS_IC_rNaCh_site2” for “NVS_IC_rCaDHPRCh_L”, “forebrain” for “cortical”, “plate.NVS_IC_rNaCh_site2” for “plate.NVS_IC_rCaDHPRCh_L”, “NVS_IC_rNaCh_site2,” for “NVS_IC_rCaDHPRCh_L,”, “Scn1a.” for “Cacna1a.”, “sodium” for “calcium”
as §2, with “Assay-chemical combinations meeting a pre-defined threshold (e.g., 30% inhibition and other criteria defined below) were then run in singleton concentration-response format with maximum concentration of 20 uM for CYPs and 50 uM for all others.” left out

The target in experiment [3] is rat Thyrotropin Releasing Hormone Receptor (TRH), Trhr (gene 25570) (UniProt Q01717). Kind of experiment: NVS_GPCR_rTRH: NovaScreen (NVS) G Protein-Coupled Receptor Assay for rat Thyrotropin Releasing Hormone Receptor (TRH) (AID 2283329).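 Note: hit means lower bound tracer signal versus DMSO baseline.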 In outline: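 Competitive radioligand binding on rat forebrain membrane preparations, with filtration and scintillation readout after 4 h. Primary testing in duplicate at 25 uM; actives confirmed in concentration-response. DMSO defined baseline.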

Experiment [4] concerns the target human Peripheral-type Benzodiazepine Receptor (PBR), TSPO (gene 706) (UniProt P30536). Briefly: NVS_MP_hPBR: NovaScreen (NVS) Membrane Protein Assay for human Peripheral-type Benzodiazepine Receptor (PBR) (AID 2283331).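 Note: hits reduce radioligand binding relative to DMSO baseline.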 In outline:
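Using human colon-derived membranes, this one-endpoint binding test reads radioligand loss by scintillation after 1 h. Screening started at 25 uM in duplicate, with positive and negative controls on every plate, and actives moved to dose series.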

Experiment [5] relates to NCBI gene 24521. Kind of experiment: NVS_IC_rKATPCh: NovaScreen (NVS) Ion Channel Assay for rat Potassium Channel, ATP-Sensitive (KATPCh) (AID 2283319). In outline:
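Primary duplicate screen at 25 uM, then singleton concentration series to 50 uM maximum, in a rat cortex membrane radioligand displacement assay. Binding measured by filtration and scintillation 2 h post-dose; DMSO baseline.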

Experiment [6] addresses rat Glutamate, AMPA Site (AMPA), Gria1 (gene 50592) (UniProt P19490). Kind of experiment: NVS_LGIC_rAMPA: NovaScreen (NVS) Ligand-Gated Ion Channel Assay for rat Glutamate, AMPA Site (AMPA) (AID 2283324). In outline: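 Screening at 25 uM in duplicate preceded concentration series reaching 50 uM for qualifying compounds. Radioligand displacement on rat forebrain membranes, 1 h, filter-based scintillation readout; reduced binding relative to DMSO.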

In experiment [7] the target is bovine Gamma-Aminobutyric Acid Type A Receptor BDZ, alpha 5 site (GABARa5), GABRA5 (gene 523515) (UniProt Q08E50). Briefly: NVS_LGIC_bGABARa5: NovaScreen (NVS) Ligand-Gated Ion Channel Assay for bovine Gamma-Aminobutyric Acid Type A Receptor BDZ, alpha 5 site (GABARa5) (AID 2283323). The method, then: as §1, with “NVS_LGIC_bGABARa5” for “NVS_IC_rCaDHPRCh_L”, “Bovine hippocampal” for “Rat cortical”, “plate.NVS_LGIC_bGABARa5” for “plate.NVS_IC_rCaDHPRCh_L”, “NVS_LGIC_bGABARa5,” for “NVS_IC_rCaDHPRCh_L,”, “GABRA5.” for “Cacna1a.”, “ligand-gated ion” for “calcium”
as §2

Experiment [8] has as its target rat Glutamate, NMDA Agonist Site (GluNMDA), Grin1 (gene 24408) (UniProt P35439). Kind of experiment: NVS_LGIC_rGluNMDA_Agonist: NovaScreen (NVS) Ligand-Gated Ion Channel Assay for rat Glutamate, NMDA Agonist Site (GluNMDA) (AID 2283327). The method, then:
NVS_LGIC_rGluNMDA_Agonist is a biochemical, single-readout assay that uses extracted gene-proteins from Rat forebrain membranes in a tissue-based cell-free assay. Measurements were taken 1 hour after chemical dosing in a 48-well plate.NVS_LGIC_rGluNMDA_Agonist is one of one assay component(s) measured or calculated from the NVS_LGIC_rGluNMDA_Agonist assay. It is designed to make measurements of radioligand binding, a form of binding reporter, as detected with scintillation counting signals by Filter-based radiodetection technology.Data from the assay component NVS_LGIC_rGluNMDA_Agonist was analyzed into 1 assay endpoint. This assay endpoint, NVS_LGIC_rGluNMDA_Agonist, was analyzed in the positive analysis fitting direction relative to DMSO as the negative control and baseline of activity. Using a type of binding reporter, gain-of-signal activity can be used to understand changes in the binding as they relate to the gene Grin1. Furthermore, this assay endpoint can be referred to as a primary readout, because the performed assay has only produced 1 assay endpoint. To generalize the intended target to other relatable targets, this assay endpoint is annotated to the ion channel intended target family, where the subfamily is ligand-gated ion channel. […]

In experiment [9] the target is human Serotonin, 5-Hydroxytryptamine Receptor 3 (5HT3), HTR3A (gene 3359) (UniProt P46098). Briefly: NVS_LGIC_h5HT3: NovaScreen (NVS) Ligand-Gated Ion Channel Assay for human Serotonin, 5-Hydroxytryptamine Receptor 3 (5HT3) (AID 2283325). In outline: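 Initially tested at 25 uM in duplicate, then up to 50 uM in concentration-response for actives, compounds competed with a radioligand for HEK293-derived human 5-HT3 receptor. Bound counts were measured by filtration and scintillation at 1 h; loss of signal versus DMSO.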

In experiment [10] the target is rat Oxytocin Receptor (OXT), Oxtr (gene 25342) (UniProt P70536). Kind of experiment: NVS_GPCR_rOXT: NovaScreen (NVS) G Protein-Coupled Receptor Assay for rat Oxytocin Receptor (OXT) (AID 2283330). The procedure:
NVS_GPCR_rOXT is a biochemical, single-readout assay that uses extracted gene-proteins from Rat uterine membranes in a tissue-based cell-free assay. Measurements were taken 1 hour after chemical dosing in a 48-well plate.NVS_GPCR_rOXT is one of one assay component(s) measured or calculated from the NVS_GPCR_rOXT assay. It is designed to make measurements of radioligand binding, a form of binding reporter, as detected with scintillation counting signals by Filter-based radiodetection technology.Data from the assay component NVS_GPCR_rOXT was analyzed into 1 assay endpoint. This assay endpoint, NVS_GPCR_rOXT, was analyzed in the positive analysis fitting direction relative to DMSO as the negative control and baseline of activity. […] Furthermore, this assay endpoint can be referred to as a primary readout, because the performed assay has only produced 1 assay endpoint. […]
Binding assays used specific radioligands (tritiated, iodinated) with non-radioactive competitive displacement ligands in agonist or antagonist protocols (as indicated) and various reference compounds and inhibitors to titrate specific binding to receptors and transporters. Most enzyme assays (CYPs, kinases, phosphatases, proteases, HDACs) used recombinant protein and specific substrates (fluorescence mostly, some colorimetric and radioactive) and inhibitors, followed by a biochemical separation of substrate and product. […]

Structures are written as SMILES. Results filed as inconclusive are left out. Activity calls are given as the source filed them. Rule for the calls: active = hit-call score of the fitted dose curve at least 0.9, where 1 is the maximum; inconclusive = response in the unintended direction; inactive = score below 0.9.

One may read the AC50 as the concentration at which the activity in the assay is half-maximal.

Sequence of bovine Gamma-Aminobutyric Acid Type A Receptor BDZ, alpha 5 site (GABARa5), GABRA5 (gene 523515) (Q08E50 whole entry, looked up): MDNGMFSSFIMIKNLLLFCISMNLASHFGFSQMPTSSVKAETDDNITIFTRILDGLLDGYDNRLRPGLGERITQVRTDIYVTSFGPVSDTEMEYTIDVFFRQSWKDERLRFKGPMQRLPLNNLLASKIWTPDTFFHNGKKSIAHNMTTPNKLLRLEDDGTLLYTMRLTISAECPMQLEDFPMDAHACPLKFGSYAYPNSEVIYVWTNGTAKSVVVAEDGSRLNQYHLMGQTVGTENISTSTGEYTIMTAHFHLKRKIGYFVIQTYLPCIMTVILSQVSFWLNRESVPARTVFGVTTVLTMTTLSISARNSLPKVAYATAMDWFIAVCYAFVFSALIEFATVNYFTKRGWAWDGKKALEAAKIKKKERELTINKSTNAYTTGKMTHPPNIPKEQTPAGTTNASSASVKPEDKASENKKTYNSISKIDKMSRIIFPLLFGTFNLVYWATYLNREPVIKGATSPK
Sequence of human Peripheral-type Benzodiazepine Receptor (PBR), TSPO (gene 706) (P30536 whole entry, looked up): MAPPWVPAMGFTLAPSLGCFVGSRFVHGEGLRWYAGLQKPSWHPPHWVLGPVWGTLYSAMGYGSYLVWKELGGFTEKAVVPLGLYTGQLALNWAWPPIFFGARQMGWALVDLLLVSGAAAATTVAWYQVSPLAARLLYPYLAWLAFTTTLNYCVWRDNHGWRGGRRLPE
Sequence of rat Glutamate, AMPA Site (AMPA), Gria1 (gene 50592) (P19490 whole entry, looked up): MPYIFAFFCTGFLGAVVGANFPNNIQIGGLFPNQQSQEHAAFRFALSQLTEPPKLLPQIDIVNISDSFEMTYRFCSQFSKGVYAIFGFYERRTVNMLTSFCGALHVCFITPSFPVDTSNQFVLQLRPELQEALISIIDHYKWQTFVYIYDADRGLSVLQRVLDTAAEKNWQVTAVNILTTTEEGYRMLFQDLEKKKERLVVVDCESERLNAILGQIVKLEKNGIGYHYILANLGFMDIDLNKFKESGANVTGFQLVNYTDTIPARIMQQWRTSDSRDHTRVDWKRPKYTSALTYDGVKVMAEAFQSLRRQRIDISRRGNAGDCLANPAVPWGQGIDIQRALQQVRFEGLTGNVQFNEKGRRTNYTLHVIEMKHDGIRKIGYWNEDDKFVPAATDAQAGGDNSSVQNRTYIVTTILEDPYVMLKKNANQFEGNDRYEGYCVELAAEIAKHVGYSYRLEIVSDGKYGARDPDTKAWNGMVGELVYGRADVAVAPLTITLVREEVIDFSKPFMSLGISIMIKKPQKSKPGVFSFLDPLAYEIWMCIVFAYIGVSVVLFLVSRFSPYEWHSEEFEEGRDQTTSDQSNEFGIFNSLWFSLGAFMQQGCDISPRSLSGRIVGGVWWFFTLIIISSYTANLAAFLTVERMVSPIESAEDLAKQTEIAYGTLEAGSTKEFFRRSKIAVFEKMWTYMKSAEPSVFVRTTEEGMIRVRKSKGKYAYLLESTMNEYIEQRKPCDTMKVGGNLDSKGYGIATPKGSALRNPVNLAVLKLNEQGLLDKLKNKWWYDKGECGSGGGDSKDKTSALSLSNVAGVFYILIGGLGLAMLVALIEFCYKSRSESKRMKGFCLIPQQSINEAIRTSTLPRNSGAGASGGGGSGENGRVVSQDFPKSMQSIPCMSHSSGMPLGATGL
Sequence of rat Thyrotropin Releasing Hormone Receptor (TRH), Trhr (gene 25570) (Q01717 whole entry, looked up): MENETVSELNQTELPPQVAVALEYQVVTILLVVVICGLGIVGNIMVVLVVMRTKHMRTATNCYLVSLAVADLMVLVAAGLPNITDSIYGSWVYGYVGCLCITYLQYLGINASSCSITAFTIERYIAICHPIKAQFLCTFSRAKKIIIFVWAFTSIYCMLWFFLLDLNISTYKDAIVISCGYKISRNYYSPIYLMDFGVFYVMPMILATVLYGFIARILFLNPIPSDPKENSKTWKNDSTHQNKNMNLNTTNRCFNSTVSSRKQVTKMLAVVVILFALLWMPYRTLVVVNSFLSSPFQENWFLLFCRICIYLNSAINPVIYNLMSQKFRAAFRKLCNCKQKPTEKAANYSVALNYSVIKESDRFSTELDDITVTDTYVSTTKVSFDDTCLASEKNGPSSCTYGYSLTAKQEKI
Sequence of human Serotonin, 5-Hydroxytryptamine Receptor 3 (5HT3), HTR3A (gene 3359) (P46098 whole entry, looked up): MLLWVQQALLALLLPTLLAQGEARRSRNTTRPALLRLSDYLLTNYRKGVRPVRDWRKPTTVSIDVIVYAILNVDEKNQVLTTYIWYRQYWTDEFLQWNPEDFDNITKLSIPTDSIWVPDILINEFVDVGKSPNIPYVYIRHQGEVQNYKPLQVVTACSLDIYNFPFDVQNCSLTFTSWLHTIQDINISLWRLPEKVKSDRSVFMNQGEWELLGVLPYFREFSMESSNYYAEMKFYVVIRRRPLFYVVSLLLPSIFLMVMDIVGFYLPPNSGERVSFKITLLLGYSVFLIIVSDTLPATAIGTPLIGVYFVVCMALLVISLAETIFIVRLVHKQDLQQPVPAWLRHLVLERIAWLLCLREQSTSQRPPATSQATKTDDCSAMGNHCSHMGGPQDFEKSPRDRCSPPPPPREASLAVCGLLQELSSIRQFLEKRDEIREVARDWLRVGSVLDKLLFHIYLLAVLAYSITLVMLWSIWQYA
Sequence of rat Oxytocin Receptor (OXT), Oxtr (gene 25342) (P70536 whole entry, looked up): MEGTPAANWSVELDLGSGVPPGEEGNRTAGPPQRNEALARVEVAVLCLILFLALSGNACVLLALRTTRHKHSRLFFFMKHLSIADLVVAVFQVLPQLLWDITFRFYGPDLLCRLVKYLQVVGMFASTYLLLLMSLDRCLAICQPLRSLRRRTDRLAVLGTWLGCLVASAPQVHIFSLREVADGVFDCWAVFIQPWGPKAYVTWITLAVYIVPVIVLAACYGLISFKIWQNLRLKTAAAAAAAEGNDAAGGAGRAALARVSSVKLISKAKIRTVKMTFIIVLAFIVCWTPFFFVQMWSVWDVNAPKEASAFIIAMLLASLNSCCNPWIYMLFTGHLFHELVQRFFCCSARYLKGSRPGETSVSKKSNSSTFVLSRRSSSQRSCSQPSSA

`C[Si](Cn1cncn1)(c1ccc(F)cc1)c1ccc(F)cc1`: the AC50 is 25.7 µM (active) in [1], 18.1 µM (active) in experiment [2] and 25 µM (active) in [4]. Moreover, the outcome in [3] was inactive.

With `Cc1cc(C2CC2)nc(Nc2ccccc2)n1`, the half-maximal activity concentration (AC50) in [2] was 9.68 µM (active); in experiment [4] it was 25 µM (active).

In the case of `Nc1nc(N)nc(NC2CC2)n1`, the compound was called inactive in [5].

For `FC(F)C(F)(F)OCC(Cn1cncn1)c1ccc(Cl)cc1Cl` (stereo unspecified), the half-maximal activity concentration (AC50) in [1] is 12.6 µM (active); in experiment [2], 25 µM (active); in [4], 19.4 µM (active). Also, the call in [3] was inactive.

`COc1ccc(C(=CC(=O)N2CCOCC2)c2ccc(Cl)cc2)cc1OC`: the outcome in experiment [5], in [1] and in [4] was inactive.

In the case of `COP(=O)(OC)OC(Br)C(Cl)(Cl)Br` (stereo unspecified), the compound was classed as inactive in experiment [5].

For `CN1COCN(Cc2cnc(Cl)s2)C1=N[N+](=O)[O-]`, the outcome in [1] was inactive.

On to `CCCOCC(=Nc1ccc(Cl)cc1C(F)(F)F)n1ccnc1`, for which the outcome in experiment [1] and in experiment [2] was inactive. Also, the half-maximal activity concentration (AC50) in experiment [4] is 8.63 µM (active).

For `CCC(=O)Nc1ccc(Cl)c(Cl)c1`, the compound was called inactive in experiment [2] and in experiment [3]. Further, the half-maximal activity concentration (AC50) in experiment [4] was 15.6 µM (active).

With `CN(C)[C@@H]1C(=O)C(C(N)=O)=C(O)[C@@]2(O)C(=O)C3=C(O)c4c(O)cccc4[C@@](C)(O)[C@H]3[C@H](O)[C@@H]12`, the outcome in experiment [6] was inactive. In experiment [4], the AC50 was 12.9 µM (active).

With `CC[C@H](C)[C@H]1O[C@]2(C=C[C@@H]1C)C[C@@H]1C[C@@H](C/C=C(\C)[C@@H](O[C@H]3C[C@H](OC)[C@@H](O[C@H]4C[C@H](OC)[C@@H](NC)[C@H](C)O4)[C@H](C)O3)[C@@H](C)/C=C/C=C3\CO[C@@H]4[C@H](O)C(C)=C[C@@H](C(=O)O1)[C@]34O)O2`, the half-maximal activity concentration (AC50) in [1] is 4.83 µM (active); in experiment [2], 16.6 µM (active); in [7], 1.56 µM (active); in experiment [8] it was 16.4 µM (active).

As for `CC1=NNC(=O)N(/N=C/c2cccnc2)C1`, the result in experiment [5], in experiment [7] and in [4] was inactive.

`Nc1c(Cl)cc([N+](=O)[O-])cc1Cl`: the compound was called inactive in experiment [2], in experiment [3] and in [4].

Take `CN(C)C(=O)Nc1cccc(C(F)(F)F)c1`: the results for the concentration at half-maximal activity (AC50) in experiment [5] and in experiment [4] were 10.9 µM (active) and 17.9 µM (active), respectively.

`CSc1nnc(C(C)(C)C)c(=O)n1N`: the outcome in experiment [5], in [9] and in experiment [10] was inactive.

For the compound `CCCCOC(=O)c1ccccc1C(=O)O`, the result in [7] and in [4] was inactive.

`O=[N+]([O-])c1cc(C(F)(F)F)c(Cl)c([N+](=O)[O-])c1Nc1ncc(C(F)(F)F)cc1Cl`: the result in experiment [7] and in [3] was inactive.

For `CNC(=O)ON=C(SC)C(=O)N(C)C`, the result in experiment [5] and in experiment [4] was inactive.

As for `CC(C)=CC1C(C(=O)OCN2C(=O)C3=C(CCCC3)C2=O)C1(C)C` (stereo unspecified), the AC50 in experiment [1] was 38.2 µM (active); in [4] it was 13.5 µM (active). Besides, the result in [6] was inactive.

Take `CC(C1CC1)C(O)(Cn1cncn1)c1ccc(Cl)cc1` (stereo unspecified): the result in experiment [2], in [3] and in experiment [4] was inactive.

Consider `CSc1nc(NC(C)C)nc(NC(C)C)n1`, for which the AC50 in [2] is 11.9 µM (active).

As for `C#CCC1=C(C)C(OC(=O)C2C(C=C(C)C)C2(C)C)CC1=O` (stereo unspecified), the result in experiment [9] and in experiment [4] was inactive.

Regarding `CON=C(C(=O)OC)c1ccccc1CON=C(C)c1cccc(C(F)(F)F)c1`, the compound was called inactive in [6] and in [3]. The half-maximal activity concentration (AC50) in experiment [4] was 1.06 µM (active).

With `S=C1NCCN1`, the compound was called inactive in experiment [6] and in experiment [4].

`CCc1cccc(CC)c1N(COC)C(=O)CCl`: the result in [8] was inactive.

For the compound `CNc1cnn(-c2cccc(C(F)(F)F)c2)c(=O)c1Cl`, the compound was called inactive in experiment [10].
